Consider 20 compounds from PubChem BioAssay AID2781 (National Center for Advancing Translational Sciences (NCATS), 2010).

Activity calls are given as the source filed them.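 Rule for the calls: active = compound whose NMR saturation transfer difference test with menin is positive, showing direct binding to the protein; inactive = the rest.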

Sequence of Menin (Homo sapiens) (O00255 whole entry, looked up, the tested form may be a part): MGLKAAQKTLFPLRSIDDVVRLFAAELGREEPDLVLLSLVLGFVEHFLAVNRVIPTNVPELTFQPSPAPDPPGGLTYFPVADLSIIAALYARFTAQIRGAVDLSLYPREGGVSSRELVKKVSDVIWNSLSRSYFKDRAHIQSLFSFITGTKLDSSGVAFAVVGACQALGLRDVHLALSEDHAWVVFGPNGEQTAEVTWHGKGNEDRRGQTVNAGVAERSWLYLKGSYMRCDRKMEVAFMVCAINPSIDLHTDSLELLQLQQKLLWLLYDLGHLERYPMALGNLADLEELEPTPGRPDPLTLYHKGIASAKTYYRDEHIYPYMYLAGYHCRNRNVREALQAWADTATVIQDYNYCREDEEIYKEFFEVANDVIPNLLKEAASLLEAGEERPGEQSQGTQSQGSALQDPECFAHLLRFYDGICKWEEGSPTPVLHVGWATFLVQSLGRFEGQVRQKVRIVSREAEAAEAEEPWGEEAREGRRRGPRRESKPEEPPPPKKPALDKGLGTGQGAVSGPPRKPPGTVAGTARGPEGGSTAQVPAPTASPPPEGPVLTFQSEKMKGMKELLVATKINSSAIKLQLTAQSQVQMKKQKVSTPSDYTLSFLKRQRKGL

For this assay, the target named is Menin (Homo sapiens) (UniProt O00255). The experiment in a line: Confirmation of Inhibitors Targeting the Menin-MLL Interaction in MLL Related Leukemias: NMR spectroscopy to verify direct binding of compounds to menin. Particulars: purified menin, NMR STD binding, 100 uM. The source says:
qHTS Assay for Inhibitors Targeting the Menin-MLL Interaction in MLL Related Leukemias NIH Chemical Genomics Center [NCGC] NIH Molecular Libraries Probe Centers Network [MLPCN] MLPCN Grant: MH084875-01A1 Assay Submitter (PI): Jolanta Grembecka, Tomasz Cierpicki, University of Virginia Translocations of the MLL (Mixed Lineage Leukemia) gene are frequently found in human leukemias affecting both children and adults. Fusion of MLL to one of more than 60 genes results in generation of oncogenic proteins upregulating Hox genes, which are vital to blood cell development. Patients harboring fusion of the MLL gene suffer from aggressive leukemias and respond poorly to available therapies. All of the oncogenic fusion proteins have a preserved N-terminal fragment of MLL that has been identified to interact with menin. It has been recently discovered that association with menin is critical to the leukemogenic activity of the MLL fusion oncoproteins. Selective targeting of the menin-MLL interaction could provide an attractive therapeutic approach to develop novel drugs for MLL-related leukemias. Small molecules blocking the menin-MLL interaction should reverse the oncogenic potential of MLL fusion proteins. We have developed and optimized a fluorescence polarization-based assay for the identification of Menin-MLL inhibitors. The assay was run employing two different MLL-derived peptides. The present assay uses a 12 amino acid peptide labeled with fluorescein at its N-terminus. This peptide consists of the menin high affinity binding motif from MLL and is potently bound by menin. Another peptide with a mutated sequence, labeled with Texas Red, was used in parallel as a less stringent screen for inhibitors. The present assay was developed to confirm hits from this primary screen, examining saturation transfer differences in NMR spectra upon incubation of the menin protein with compound.
The Menin protein, the MLL-wild type (w.t.) derived peptide (N-terminal 12 amino acids), the MLL-derived peptide labeled with Texas Red and the MLL-w.t. peptide labeled with Fluorescein were kindly supplied by laboratory of Dr. Jolanta Grembecka, University of Virginia. All protein and peptide solutions were stored in single use aliquots at -80C. The Buffer components for all assays were purchased from Sigma-Aldrich (St. Louis, MO) and Invitrogen (Carlsbad, CA). Assay Reagents: 1. Menin protein 2. MLL w.t. 3. NMR buffer: 50mM phosphate, 50mM NaCl, 1mM DTT, pH = 7.5 NMR protocol: 1. Prepare 450 uL of menin (2.5 uM) in complex with 100uM compound in NMR buffer and run STD (Saturation Transfer Difference) on NMR Bruker 600 MHz 2. Prepare 450 uL of menin (2.5 uM) in complex with 100 uM compound and 25uM of MLL w.t. in NMR buffer and run STD (Saturation Transfer Difference) on NMR Bruker 600 MHz
`Cc1sc2ncnc(NC3CCN(Cc4ccccc4)CC3)c2c1C`: the outcome is “active; positive”.
Regarding `COc1ccccc1NS(=O)(=O)c1cc(N2Cc3ccccc3C2=N)ccc1N1CCOCC1`, the outcome is “inactive; negative”.
As to `CCC(=O)Nc1ccc(-c2cc(-c3ccccc3)nc(-c3ccc(NC(=O)CC)cc3)n2)cc1`, the outcome was “inactive; negative”.
Next, `COc1ccccc1C(=O)Nc1ccnn1C1CCN(CC2CC=CCC2)CC1` (stereo not given): “active; positive”.
`COc1ccc(Cn2nnnc2C(c2ccc3ncccc3c2)N2CCN(C3CCCCC3)CC2)cc1` (stereo not given): the outcome was “active; positive”.
Regarding `NS(=O)(=O)c1ccc(NC(=O)c2ccc(-c3ccccc3)cc2)cc1`, the outcome was “inactive; negative”.
Turning to `CCCC(c1nnnn1Cc1ccco1)N1CCN(C2CCCC2)CC1` (stereo not given), the outcome was “active; positive”.
Turning to `CC1CCCCN1S(=O)(=O)c1ccc(C(=O)Nc2ccccc2-c2nc3ccccc3[nH]2)cc1` (stereo not given), the outcome was “inactive; negative”.
Next, `Oc1ccc(Nc2ncnc3c2oc2ccccc23)cc1`: “inactive; negative”; `Cc1cc(N/N=C/c2ccc(O)cc2)c2cccc(C)c2n1`: “inactive; negative”.
The result for `O=C(O)CSc1cc(NS(=O)(=O)c2ccc(Br)cc2)c2ccccc2c1O` reads “inactive; negative”; that for `COC(=O)c1ccccc1NC1=C/C(=N\S(=O)(=O)c2ccc(C(=O)O)cc2)c2ccccc2C1=O`, “inactive; negative”.
Next, `NC(=NCCCCCCN=C(N)/N=C(\N)Nc1ccc(Cl)cc1)/N=C(\N)Nc1ccc(Cl)cc1`: “inactive; negative”.
For `CN(C)C(CNc1ncnc2sc3c(c12)CCCCC3)c1ccco1` (stereo not given), the outcome is “active; positive”.
Next, `Cc1ccc(-c2cc(C(=O)Nc3cc(C)ccc3O)no2)cc1`: “inactive; negative”; `O=C(Nc1cc(Br)ccc1O)c1cc(-c2ccco2)on1`: “inactive; negative”; `CC(c1ccccc1)c1nnc(NC(=O)Nc2ccccc2F)s1` (stereo not given): “inactive; negative”.
Next, `CCCC(c1nnnn1Cc1cccs1)N1CCN(C2CCCC2)CC1` (stereo not given): “active; positive”.
Regarding `CC(=O)NC1C(=O)N(CCN2CCOCC2)c2ccc(Cl)cc21` (stereo not given), the outcome is “inactive; negative”.
The result for `CS(=O)(=O)c1ccc2nc(NC(=O)Nc3cccc(Cl)c3)sc2c1` reads “inactive; negative”.
